The full list was thinned out, with hits kept by preference.
Pf Dd2 inh – qHTS Primary assay for Inhibitors of Plasmodium falciparum Dd2 growth in vitro | P. falciparum Dd2 growth, SYBR Green, 72 h | Potency, µM (top dose mostly 28.9 µM), for inactives: top-dose activity, negative = inhibition, most hits filed as inhibitors | hit rate 4.3% among 120,000; active means well fitted inhibition curve with a large enough effect;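 further: plate controls were DMSO vehicle for no effect and reference drug for full effect; nearly all actives have a fitted effect of over 65% in size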
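Readout: SYBR Green fluorescence, 485 nm excitation, 535 nm emission, after ~16 h lysis at 37C. Before that, Dd2-infected red cells (2.5% hematocrit) grew 72 h with compound, 29 uM top final concentration.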
Starred values were filed as active, the others as inactive; i = inactive; [ ] = remark or other dose. Potency means the concentration at half of the fitted maximal effect.

SMILES	Pf Dd2 inh
C=CCCC(CN1CCOCC1)Oc1ccc(-c2ccccc2)nn1 (stereo not drawn)	-12%
Cn1cnc(S(=O)(=O)NCC2Cn3cccc3CN2Cc2ccccc2)c1 (stereo not drawn)	-16%
CCN(CC)C1(Cc2cc(-c3cccc(O)c3)on2)COC1	i
CC(=O)Nc1ccc(C2(C(=O)NCc3cccc(C)c3)CCC2)cc1	10%
Cc1cccc(Nc2nc(N)nc(N)c2S(=O)(=O)c2ccccc2)c1	i
CN1CCN(CC(=O)N2CCCCC2)CC12CCC(=O)N(CC1CC1)CC2 (stereo not drawn)	-8%
CNC(=O)N1CCC(C2CCN(C(=O)c3ccccc3OC)C2)CC1 (stereo not drawn)	14%
COc1ccc(NC(=O)CCC2CCCN(C(=O)C3=C(C)OCCO3)C2)cc1Cl (stereo not drawn)	3.2µM*
CC1CCCCN1C(=O)Cn1ncc2c3ccccc3n(Cc3ccccc3F)c2c1=O (stereo not drawn)	13µM*
O=C(c1cccc(Cl)c1)N1C[C@@H](CO)[C@H](c2ccccn2)C1	-22%
CC(=O)NCCC(=O)N1CCC2(CC1)CN(C(=O)Cc1ccc(O)cc1)CCO2	-4%
COc1ccc(C2C(C#N)=C(N)Oc3n[nH]c(C)c32)cc1 (stereo not drawn)	-13%
COc1cc(CNCc2ccccc2C)ccc1OCC(O)CN1CCC(O)CC1 (stereo not drawn)	-6%
COc1ccc(C(=O)N[C@@H]2CCC[C@@H]2C(=O)NCc2ccc(OC(C)C)cc2)cc1	-27%
CN1C(=O)c2ccccc2Sc2ccc(NC(=O)N3CCN(c4cccc(Cl)c4)CC3)cc21	13µM*
O=C(c1ccncc1)N1CCC[C@H]1c1nc(-c2ccccc2)no1	-23%
Cc1noc(C)c1-c1cc2cc(CNC3CC3)oc2c(NC2CCN(C)CC2)n1	-14%[44.1 µM]
COc1cc(C2c3c(-c4ccccc4O)n[nH]c3C(=O)N2Cc2ccncc2)cc(OC)c1OC (stereo not drawn)	-10%
O=C(Cn1c2c(c(=O)n1Cc1ccccc1)CCN(Cc1ccccc1)C2)Nc1ccncn1	0%
CCOc1ccc(Nc2nc(-c3cccc(Cl)c3)c3c(n2)-c2ccccc2OC3)cc1	10µM*
Cc1ccc(C(=O)N2CCC(CCC(=O)N(C)CCc3c(C)nn(C)c3C)CC2)cc1	-25%
O=C(CC1CCCN(c2cn[nH]c(=O)c2)C1)NC1CCCCC1 (stereo not drawn)	12%
COc1ccc(CNC(=O)C2CCN(c3cc(C(F)(F)F)nc(C)n3)CC2)c(OC)c1	-17%
O=C(Nc1cccc(Cl)c1)N1CC(n2cc(COc3ccccc3)nn2)C1	7.9µM*
O=S(=O)(c1ccccc1F)N1CC(c2nnc(-c3ccncc3)o2)C2(CCOCC2)C1 (stereo not drawn)	-22%
SMILES	Pf Dd2 inh
COc1ccc(-c2ccccc2NC(=O)C2CCCN(Cc3cccc(F)c3F)C2)cc1 (stereo not drawn)	i
CC(C)Oc1ccc(CNC(=O)Cn2c(-c3cccs3)cc3ccccc32)cc1	-8%
CCOC(=O)c1cccc(NC(=O)N2CC=C(c3c[nH]c4ccccc34)CC2)c1	6.3µM*
COCC(=O)NC[C@H]1OC[C@@H](NC2CCN(C(C)=O)CC2)[C@@H]1O	-15%[44.1 µM]
O=C(NC[C@H]1OC[C@@H](NC2CCC2)[C@@H]1O)c1cccs1	-14%[44.1 µM]
O=C(NCC1(COc2ccc(C(F)(F)F)cn2)C[C@@H](O)[C@@H](O)C1)c1ccno1 (stereo partly drawn)	6%
COc1cc(CCC(=O)NC2CCc3nnc(C4CC4)n3CC2)on1 (stereo not drawn)	i
CC(C)c1ccccc1NC(=O)Cn1ccn2nc(-c3ccc(F)cc3)c(CO)c2c1=O	i
COc1ccc(-c2noc([C@@H]3C[C@H](NCc4ccccn4)CN3C)n2)cc1	10µM*
Cc1ccc(N2CCN(c3nc4c(c(=O)[nH]3)CCNC4)CC2)cc1	7%
O=C1CC(c2ccccc2)N(C(=O)CNC(=O)CN2CCOCC2)CCCCCN1 (stereo not drawn)	-6%
Cc1ccccc1C(=O)NCC(c1ccc(N(C)C)cc1)N1CCCC1 (stereo not drawn)	-19%
COCCOC1CCN(C(=O)CCc2ccc(OC)cc2)C1 (stereo not drawn)	-3%
O=C(CCn1ccnc1)N1CCC2(CCC(=O)N(CC3CC3)CC2)CC1	11%
Cc1ccc(Cl)cc1-n1ncc2c(N3CCCCCC3)ncnc21	17%
CN(Cc1ccccn1)Cc1ccccc1C(F)(F)F	-17%[44.1 µM]
O=C(Cn1ccn2nc(-c3ccccc3)c(CO)c2c1=O)N1CCN(c2ccccc2F)CC1	-1%
CCOc1ccccc1C(=O)N1CCN(CCc2ccccn2)CC1	4µM*
COCc1nc(C2CCCN(C(=O)Nc3ccc(C)cc3C)C2)no1 (stereo not drawn)	17%
Cc1ccc(-c2cnc(C3CC3)o2)cc1S(=O)(=O)Nc1cccc(C#N)c1	-3%
Cc1ccc(CN2C(=O)NC3(CCCN(C(=O)c4ccc(F)c(Cl)c4)C3)C2=O)cc1 (stereo not drawn)	7.1µM*
CCn1cc(CN2CCCC(CNC(=O)c3cc(OC)cc(OC)c3)C2)c(C)n1 (stereo not drawn)	-15%
Cc1nc2c(c(-c3ccc(O)cc3)n1)CN(Cc1cccnc1)CCC2	-1%
c1ccc(OCCNc2nc(-c3cccnc3)nc3c2CCNCC3)cc1	2.2µM*
O=C(CN1CC2CC(C1)[C@H]1CCCC(=O)N1C2)NCCCN1CCCCCC1 (stereo partly drawn)	-25%
SMILES	Pf Dd2 inh
COC(=O)c1cc2sccc2n1Cc1ccc(F)cc1	i
COCC1CN(C(C)=O)CC12CCN(C(=O)c1cccnc1C)CC2 (stereo not drawn)	i
O=C(NCCN1CCCCC1)c1ccc(Cn2c(SCc3ccc(F)cc3)nc3cccnc32)cc1	7.1µM*
O=C(NCCc1ccncc1)C1CN(C(=O)C2CCCCC2)CC12CCOCC2 (stereo not drawn)	-3%
O=C1CC(c2noc(-c3ccc(F)cc3)n2)CN1c1ccc(Cl)cc1 (stereo not drawn)	82%
O[C@@H]1C[C@@H](c2nnc3n2CCN(CC2CC2)C3)N(Cc2cccnc2)C1	-7%
CNC(=O)[C@@H]1CN(C(=O)c2ccccc2C(F)(F)F)C[C@H]1CO	9%
COCCNC(=O)[C@@H]1C[C@H](Oc2cccnc2)CN1C(=O)c1cnccn1	13%
CCN(CC)Cc1cnc2c(C(=O)NC[C@@H](C)O)cnn2c1	11%
COc1cccc(CN2CCCC(N3CCN(c4cccc(C(F)(F)F)c4)CC3)C2)c1O (stereo not drawn)	0.4µM*
Cc1ccc(O[C@H]2COCC[C@H]2NC(=O)c2ccc3c(c2)OCO3)cn1	-2%
Cc1cccc(OCC2(CNCc3nccs3)C[C@@H](O)[C@@H](O)C2)n1 (stereo partly drawn)	-12%
O=C(Cc1ccccc1)N1CCC[C@H]1c1nc(-c2ccccc2)no1	10µM*
O=C(Cc1ccsc1)Nc1ccc(-c2nnc3n2CCCC3)cc1	-10%
